“And” between values parts separate entries of the source, which are not always exact repeats. Identical values can stand only once. The campaign covered roughly 5,500 compounds. About 2,000 (36%) were called active. Not shown: some 18% with an inconclusive outcome. Cut-off read from the data, not from the text of the source: active = normalized growth mostly below about 0.91 (no sharp cut-off); inconclusive = no clear call, values can overlap the other calls; inactive = mostly above about 0.92. The list shows a part of the results.
Test: chemical genetic growth profiling, strain panel (AID 1159580);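 note: tested at 20 µM; growth read once vehicle control cultures reached saturation at 30 °C; 1 = growth at the plate median or of vehicle wells; lower values mean less growth of the strain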
Details: S. cerevisiae deletion strains, growth OD

Measured: normalized growth

CC(=O)O[C@@H]1C2CC[C@@H]3C1(C[C@@H](O)[C@@]1(O)[C@@H](C[C@H](O)C1(C)C)[C@]3(C)O)C[C@@]2(C)O (stereo partly drawn)
inactive: locus YAL021C, strain ccr4, stronger effect = lower value 0.996 | locus YAL026C, strain drs2, stronger effect = lower value 0.984 | locus YAL030W, strain snc1, stronger effect = lower value 0.992 | locus YBL061C, strain skt5, stronger effect = lower value 1 | locus YBR009C, strain hhf1, stronger effect = lower value 0.99 | locus YBR021W, strain FUR4, stronger effect = lower value 1.02 | locus YBR023C, strain chs3, stronger effect = lower value 0.997 | locus YBR171W, strain sec66, stronger effect = lower value 0.979 | locus YBR229C, strain ROT2, stronger effect = lower value 0.958 | locus YBR231C, strain swc5, stronger effect = lower value 0.997 | locus YBR279W, strain paf1, stronger effect = lower value 1 | locus YCL011C, strain gbp2, stronger effect = lower value 0.985 | locus YCL016C, strain dcc1, stronger effect = lower value 0.987 | locus YCL029C, strain bik1, stronger effect = lower value 0.974 | locus YCL061C, strain MRC1, stronger effect = lower value 0.995 | locus YCL069W, strain vba3, stronger effect = lower value 0.989 | locus YCR088W, strain abp1, stronger effect = lower value 0.988 | locus YDL005C, strain med2, stronger effect = lower value 0.976 | locus YDL035C, strain GPR1, stronger effect = lower value 0.998 | locus YDL040C, strain nat1, stronger effect = lower value 0.986 | locus YDL074C, strain BRE1, stronger effect = lower value 1.07 | locus YDL101C, strain DUN1, stronger effect = lower value 0.988 | locus YDL134C, strain PPH21, stronger effect = lower value 1.05 | locus YDL185W, strain tfp1, stronger effect = lower value 0.992 | locus YDL192W, strain arf1, stronger effect = lower value 0.992 | locus YDR001C, strain nth1, stronger effect = lower value 0.996 | locus YDR069C, strain doa4, stronger effect = lower value 0.999 | locus YDR101C, strain arx1, stronger effect = lower value 0.976 | locus YDR137W, strain rgp1, stronger effect = lower value 0.922 | locus YDR159W, strain sac3, stronger effect = lower value 0.995 | locus YDR162C, strain NBP2, stronger effect = lower value 1.01 | locus YDR195W, strain ref2 0.962 | locus YDR297W, strain sur2, stronger effect = lower value 0.989 | locus YDR318W, strain mcm21, stronger effect = lower value 0.991 | locus YDR334W, strain swr1, stronger effect = lower value 0.957 | locus YDR335W, strain msn5, stronger effect = lower value 0.999 | locus YDR388W, stronger effect = lower value 0.996 | locus YDR392W, strain spt3, stronger effect = lower value 0.993 | locus YDR502C, strain sam2, stronger effect = lower value 1 | locus YEL003W, strain gim4, stronger effect = lower value 0.988 | locus YEL037C, strain rad23, stronger effect = lower value 0.997 | locus YEL061C, strain CIN8 (second series), stronger effect = lower value 0.99 | locus YER015W, strain faa2, stronger effect = lower value 0.997 | locus YER016W, strain bim1, stronger effect = lower value 0.985 | locus YER110C, stronger effect = lower value 0.96 | locus YER111C, strain swi4, stronger effect = lower value 0.998 | locus YER155C, strain BEM2 (second series), stronger effect = lower value 0.977 | locus YER155C, strain BEM2, stronger effect = lower value 0.997 | locus YER167W, strain BCK2, stronger effect = lower value 0.998 | locus YFR010W, strain ubp6, stronger effect = lower value 0.977 | locus YGL078C, strain dbp3, stronger effect = lower value 1 | locus YGL086W, strain mad1, stronger effect = lower value 1 | locus YGL167C, strain pmr1, stronger effect = lower value 0.998 | locus YGL173C, strain kem1, stronger effect = lower value 0.987 | locus YGL227W, strain vid30, stronger effect = lower value 0.998 | locus YGL240W, strain doc1, stronger effect = lower value 0.991 | locus YGL248W, strain PDE1, stronger effect = lower value 1.02 | locus YGL253W, strain hxk2, stronger effect = lower value 0.996 | locus YGR078C, strain PAC10, stronger effect = lower value 1.01 | locus YGR135W, strain pre9, stronger effect = lower value 1.05 | locus YGR252W, strain gcn5, stronger effect = lower value 1.08 | locus YHR013C, strain ard1, stronger effect = lower value 0.984 | locus YHR027C, strain rpn1, stronger effect = lower value 0.989 | locus YHR030C, strain SLT2, stronger effect = lower value 1 and 0.972 | locus YHR079C, strain IRE1 (second series), stronger effect = lower value 0.983 | locus YHR079C, strain IRE1, stronger effect = lower value 0.959 | locus YHR094C, strain hxt1, stronger effect = lower value 0.991 | locus YHR129C, strain ARP1, stronger effect = lower value 1.01 | locus YHR142W, strain chs7, stronger effect = lower value 0.997 | locus YHR200W, strain rpn10, stronger effect = lower value 0.995 | locus YIL066C, strain RNR3, stronger effect = lower value 1 | locus YIL073C, strain SPO22, stronger effect = lower value 1.08 | locus YIL125W, strain kgd1, stronger effect = lower value 0.971 | locus YIR030C, strain dcg1, stronger effect = lower value 0.993 | locus YJL092W, strain hpr5, stronger effect = lower value 0.985 | locus YJL095W, strain BCK1 (second series), stronger effect = lower value 0.996 | locus YJL095W, strain BCK1, stronger effect = lower value 1.06 and 0.981 | locus YJL115W, strain asf1, stronger effect = lower value 0.969 | locus YJL129C, strain trk1, stronger effect = lower value 0.992 | locus YJL134W, strain LCB3, stronger effect = lower value 0.99 | locus YJL154C, strain vps35, stronger effect = lower value 0.983 | locus YJL164C, strain tpk1, stronger effect = lower value 0.995 | locus YJL166W, strain qcr8, stronger effect = lower value 0.999 | locus YJL168C, strain set2, stronger effect = lower value 0.995 | locus YJL187C, strain SWE1 (second series), stronger effect = lower value 0.995 | locus YJL187C, strain SWE1, stronger effect = lower value 0.994 | locus YJR066W, strain TOR1, stronger effect = lower value 0.961 | locus YKL009W, strain mrt4, stronger effect = lower value 0.992 | locus YKL068W, stronger effect = lower value 0.988 | locus YKL085W, strain MDH1 (second series), stronger effect = lower value 0.999 | locus YKL085W, strain MDH1, stronger effect = lower value 0.999 | locus YKL160W, strain elf1, stronger effect = lower value 0.998 | locus YKL190W, strain CNB1, stronger effect = lower value 1.01 | locus YKR001C, strain vps1, stronger effect = lower value 0.997 | locus YKR026C, strain gcn3, stronger effect = lower value 0.987 | locus YKR091W, strain srl3, stronger effect = lower value 1 | locus YLL001W, strain dnm1, stronger effect = lower value 0.991 | locus YLL026W, stronger effect = lower value 0.993 | locus YLL041C, strain sdh2, stronger effect = lower value 0.989 | locus YLR027C, strain aat2, stronger effect = lower value 0.985 | locus YLR039C, strain RIC1, stronger effect = lower value 1.19 | locus YLR058C, strain SHM2, stronger effect = lower value 0.993 | locus YLR102C, strain apc9, stronger effect = lower value 0.999 | locus YLR113W, strain HOG1, stronger effect = lower value 0.987 | locus YLR221C, strain rsa3, stronger effect = lower value 0.992 | locus YLR258W, strain gsy2, stronger effect = lower value 0.983 | locus YLR262C, strain YPT6 (second series), stronger effect = lower value 1 | locus YLR268W, strain sec22, stronger effect = lower value 0.987 | locus YLR320W, strain mms22, stronger effect = lower value 1.01 | locus YLR342W, strain FKS1 (second series), stronger effect = lower value 0.986 | locus YLR342W, strain FKS1, stronger effect = lower value 1 | locus YLR357W, strain rsc2, stronger effect = lower value 0.995 | locus YLR370C, strain arc18, stronger effect = lower value 1 | locus YLR371W, strain rom2, stronger effect = lower value 1 | locus YLR384C, strain iki3, stronger effect = lower value 0.99 | locus YLR418C, strain cdc73, stronger effect = lower value 1.01 | locus YML016C, strain PPZ1, stronger effect = lower value 0.99 | locus YML032C, strain rad52, stronger effect = lower value 0.99 | locus YML120C, strain ndi1, stronger effect = lower value 0.994 | locus YML124C, strain tub3, stronger effect = lower value 1 | locus YMR058W, strain fet3, stronger effect = lower value 0.984 | locus YMR078C, strain ctf18, stronger effect = lower value 0.99 | locus YMR125W, strain sto1, stronger effect = lower value 0.981 | locus YMR129W, stronger effect = lower value 0.993 | locus YMR205C, strain PFK2, stronger effect = lower value 1.01 | locus YMR223W, strain ubp8, stronger effect = lower value 1.01 | locus YMR231W, strain pep5, stronger effect = lower value 0.993 | locus YMR263W, strain SAP30, stronger effect = lower value 0.991 | locus YMR307W, strain GAS1, stronger effect = lower value 1.16 | locus YNL067W, strain RPL9B, stronger effect = lower value 1.01 | locus YNL071W, strain lat1, stronger effect = lower value 0.981 | locus YNL153C, strain GIM3, stronger effect = lower value 0.994 | locus YNL183C, strain NPR1, stronger effect = lower value 0.952 | locus YNL209W, strain ssb2, stronger effect = lower value 0.987 | locus YNL233W, strain BNI4, stronger effect = lower value 1.05 | locus YNL248C, strain rpa49, stronger effect = lower value 0.98 | locus YNL250W, strain rad50, stronger effect = lower value 0.974 | locus YNL271C, strain bni1, stronger effect = lower value 1 | locus YNL298W, strain CLA4, stronger effect = lower value 0.992 | locus YNL307C, strain MCK1, stronger effect = lower value 0.99 | locus YNL322C, strain KRE1 (second series), stronger effect = lower value 0.99 | locus YNL322C, strain KRE1, stronger effect = lower value 0.992 | locus YNR049C, strain mso1, stronger effect = lower value 0.996 | locus YNR052C, strain pop2, stronger effect = lower value 1.01 | locus YOL006C, strain TOP1, stronger effect = lower value 1.16 | locus YOL012C, strain htz1 1.28 | locus YOL147C, strain pex11, stronger effect = lower value 1 | locus YOR001W, strain rrp6, stronger effect = lower value 0.987 | locus YOR061W, strain CKA2, stronger effect = lower value 0.985 | locus YOR069W, strain VPS5, stronger effect = lower value 1.01 | locus YOR070C, strain gyp1, stronger effect = lower value 0.985 | locus YOR080W, strain dia2, stronger effect = lower value 0.997 | locus YOR083W, strain WHI5, stronger effect = lower value 1 | locus YOR106W, strain vam3, stronger effect = lower value 0.985 | locus YOR136W, strain idh2, stronger effect = lower value 0.995 | locus YOR144C, strain elg1, stronger effect = lower value 0.994 | locus YOR184W, strain ser1, stronger effect = lower value 0.992 | locus YOR231W, strain MKK1, stronger effect = lower value 0.963 | locus YOR265W, strain rbl2, stronger effect = lower value 0.994 | locus YOR270C, strain vph1, stronger effect = lower value 0.984 | locus YOR290C, strain snf2, stronger effect = lower value 1 | locus YOR316C, strain cot1, stronger effect = lower value 0.987 | locus YPL051W, strain arl3, stronger effect = lower value 1.01 | locus YPL078C, strain atp4, stronger effect = lower value 0.996 | locus YPL106C, strain sse1, stronger effect = lower value 0.98 | locus YPL240C, strain hsp82, stronger effect = lower value 0.98 | locus YPL241C, strain CIN2, stronger effect = lower value 1.01 | locus YPL256C, strain CLN2, stronger effect = lower value 0.995 | locus YPR119W, strain clb2, stronger effect = lower value 0.992 | locus YPR141C, strain kar3, stronger effect = lower value 0.979 | locus YPR163C, strain tif3, stronger effect = lower value 1.01 | locus YPR167C, strain met16, stronger effect = lower value 1 | strain wtn01, stronger effect = lower value 0.985
